# esBAF inh – Bmi1 luciferase reporter increase in mESCs, primary screen, esBAF inhibitor project, mouse ES cells, Bmi1 luciferase knock-in, single point; 24 h; 100% = twice the neutral-well signal; reporter increase, % at 12.5 µM; 350,000 tested, 2% active; in the data active = activation above about 40%; inconclusive = no clear call, values can overlap the other calls;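 also: 0% = median of the plate's neutral control wells and 100% = double that signal; a rise in the Bmi1 reporter signal indicates esBAF inhibition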
# MITF TRPM1 HTS – activators of MITF-driven TRPM1 promoter reporter, primary screen, cell-based, SK-MEL-5, luciferase, single point. SK-MEL-5 TRPM1-promoter luciferase, 24 h; % of positive control, neutral wells = 0. activation, % at 12.5 µM. 300,000 tested, 0.75% active. AID 588334, 2011;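 active = mean activation of at least 80% with every replicate also reaching 80%; inconclusive = mean reaches 80% but some replicate falls short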;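 also: 0% = neutral control wells and 100% = parthenolide positive control wells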
# C2C12 statin – suppressors of statin myotoxicity in C2C12 myotubes, primary screen, cell-based, single point, plate reader. C2C12 myotubes + simvastatin, ATP luminescence, 48 h; scaled: DMSO 0, geranylgeraniol control 100. rescue of ATP level, % at 7.49 µM. 330,000 tested, 0.78% active;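 active = mean ATP rescue above about 67%, or every replicate alone reaching that limit, limit read from the data, passing the limit was not always enough; inconclusive = no clear call, values can overlap the other calls; inactive = mean under the limit and some replicate under it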;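 also: myotubes were challenged with 10 µM simvastatin during compound exposure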
# Wnt bcat act – Wnt/beta-catenin pathway activators, primary screen, cell-based, plate reader, single point; activation, % at 9.35 µM; Wnt/beta-catenin reporter cell assay, activator; 300,000 tested, 1.2% active; in the data active = activation above about 30%, passing the limit was not always enough; inconclusive = no clear call, values can overlap the other calls;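 also: 0% = neutral control wells and 100% = positive control wells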
# An asterisk follows results filed as active; ? = inconclusive; . = no result given. In the library only some 3% were active in any assay of this set; here they are far more common.
SMILES,esBAF inh,MITF TRPM1 HTS,C2C12 statin,Wnt bcat act
CN(CCC#N)C(=O)CSc1ncnc2sc(-c3ccccc3)cc12,.,55,.,6
COc1cccc2nc3cc(C)c(C)cc3nc12,-8,0,-289,34*
Cc1noc(C)c1NC(=O)Nc1ccc2c(c1)C(=O)N([C@@H](C)CO)C[C@H](C)[C@@H](CN(C)Cc1ccc(Cl)c(Cl)c1)OCCCC[C@H](C)O2,0,.,.,.
CO[C@H]1CN(C)C(=O)c2cc(NC(=O)c3cccc(F)c3)ccc2OC[C@@H](C)NC[C@@H]1C,1,.,0,.
Cc1noc(C)c1S(=O)(=O)N(C)C[C@@H]1OCCCC[C@H](C)Oc2ccc(NS(=O)(=O)c3ccc(Cl)cc3)cc2C(=O)N([C@H](C)CO)C[C@@H]1C,11,.,.,.
COc1ncccc1-c1nnn(-c2ccc(Cl)c(Cl)c2)n1,88*,102*,17,39*
C[C@@H]1CN([C@H](C)CO)C(=O)c2cc(C#CC3(O)CCCC3)cnc2O[C@@H]1CN(C)S(=O)(=O)c1ccccc1,6,.,3,.
O=S(=O)(NCC[C@H]1CC[C@H](NS(=O)(=O)c2ccccc2Cl)[C@@H](CO)O1)c1ccc(F)cc1,3,.,1,.
CCCC(=O)N/C(N)=N/c1nc2ccccc2o1,.,88*,.,46*
O=C(CN1CCOCC1)N/N=C/C(Br)=C\c1ccccc1,.,10,.,-1
S=C(NCCC1=CCCCC1)Nc1ccc(Cl)cc1,64*,54,-2,11
CCOC(=O)C(=O)Nc1ccc(OCc2ccccc2)cc1,-5,4,0,-1
O=c1oc(CCCO)cc2ccc(C#Cc3ccsc3)cc12,67*,121*,-14,46*
CNCc1c(OCc2ccc(F)cc2)ccc2ccccc12,-3,3,-6,12
O=C1NC(c2ccccc2Br)=N/C1=C\c1ccco1,.,46,.,70*
COc1ccc(-c2coc3cc(O[C@@H]4O[C@H](CO)[C@@H](O)[C@H](O)[C@H]4O)c(OC)cc3c2=O)cc1,47*,46,5,25
C[C@@H]1CCCCO[C@@H](CN(C)CC2CCCCC2)[C@H](C)CN([C@H](C)CO)C(=O)c2cc(NS(=O)(=O)c3cccs3)ccc2O1,6,.,.,.
C=CCN1N=C(/C=C/c2ccc(C)cc2)CCC1=O,56*,53,4,6
Cc1cc(CN(C)C(=O)c2cc(COc3ccc(C)c(C)c3)on2)on1,?,?,4,0
Nc1ccc(-c2nc3cc([N+](=O)[O-])ccc3o2)cc1,1,41,14,44*
Cn1nnc(NC(=O)CSc2ccc(Cl)cc2)n1,-10,4,98*,-1
COc1ccc(NC(=O)N(C)C[C@H]2OCCCC[C@H](C)Oc3ccc(NS(=O)(=O)c4ccccc4)cc3C(=O)N([C@@H](C)CO)C[C@@H]2C)cc1,3,.,.,.
Cn1cccc1C(=O)OCC(=O)c1c[nH]c2ccccc12,.,112*,.,-2
COc1ccccc1NC(=O)c1cc2ccccc2o1,72*,36,12,.
COc1ccccc1S(=O)(=O)N[C@@H]1CC[C@@H](CCn2cc(C3CCCCC3)nn2)O[C@@H]1CO,-3,.,-10,.
SMILES,esBAF inh,MITF TRPM1 HTS,C2C12 statin,Wnt bcat act
C/C(=N\Nc1ccc(Cl)c(C(=O)O)c1)c1cccc2ccccc12,8,.,-2,4
CC(=O)C1=C(N2CCCCC2)CCC1=O,-5,2,95*,.
C[C@@H]1CN([C@H](C)CO)S(=O)(=O)c2ccc(C3=CCCCC3)cc2O[C@H]1CN(C)C(=O)Nc1ccc2c(c1)OCO2,4,.,-25,.
Cc1ccc(Nc2ncc3c(n2)CC(C)CC3=O)c(C)c1 (stereo unspecified),.,.,.,52*
Cc1ccc(-c2nc(C3CCN(S(C)(=O)=O)CC3)no2)cc1,40,27,-12,.
CN1C(=O)c2cc(NC(=O)Nc3cccc(Cl)c3)ccc2OC[C@H]2O[C@H](CC(=O)O)CC[C@H]21,0,.,11,.
Cc1cc(=O)[nH]c(N=N/C(=N/Nc2ccc(O)cc2)c2ccccc2)n1,49*,29,13,.
Cn1cnc(S(=O)(=O)N2CCCC(c3cc(C(=O)Nc4ccc(F)c(Cl)c4)no3)C2)c1 (stereo unspecified),53*,.,-4,0
COc1c(OC(C)=O)ccc(/C=C/c2ccc3ccccc3n2)c1[N+](=O)[O-],31,113*,-59,26
c1ccc(CSc2nnc(-c3c[nH]c4ccccc34)o2)cc1,53*,64,.,11
CSc1ccccc1OCc1cc(C(=O)NCc2ccc(C)s2)no1,-5,36,6,0
O=S(=O)(c1cccs1)N1CN(Cc2ccc(Cl)cc2)c2nc3ccccc3nc21,54*,3,30,.
CO[C@H]1CN(C)C(=O)c2cc(NC(=O)c3ccc(F)cc3)ccc2OC[C@H](C)NC[C@@H]1C,5,.,4,.
C[C@H]1CN([C@@H](C)CO)C(=O)c2cc(NS(=O)(=O)c3ccc(Cl)cc3)ccc2O[C@H]1CN(C)Cc1ccc(Cl)c(Cl)c1,-3,.,64,.
O=C(CSc1ncccn1)NC(=O)NCc1ccco1,-6,-12,-10,36*
CC(C(=O)NC(=O)NCc1ccccc1)N1C(=O)c2ccccc2C1=O (stereo unspecified),-8,7,96*,-4
O=C(N/N=C/c1cccc2ccccc12)c1ccccc1Cl,13,.,0,4
CO[C@@H]1CN(C)C(=O)c2cc(NS(=O)(=O)CC(F)(F)F)ccc2OC[C@H](C)N(Cc2cccnc2)C[C@H]1C,-4,.,11,.
COc1ccc(-c2cn(CC[C@@H]3CC[C@@H](NC(=O)CCN4CCCCC4)[C@H](CO)O3)nn2)cc1,7,.,-3,.
CC(C)NC(=O)N(C)C[C@@H]1Oc2cc(-c3cccnc3)ccc2S(=O)(=O)N([C@@H](C)CO)C[C@H]1C,6,.,-16,.
COC(=O)c1ccc(NC(=O)c2cn(-c3cccc(C)n3)cn2)cc1,6,21,.,1
COc1ccc(-c2oc(=O)c3cc(OC)c(OC)cc3c2-c2ccc3c(c2)OCO3)cc1,18,10,-5,9
Cc1ccc(Oc2cc(-n3nc(C)cc3C)ncn2)cc1,48*,62,-1,.
Cc1nn(-c2cc(N3CCCCC3)ccc2N)c(=O)c2ccccc12,-8,5,-21,.
Nc1nc(-c2ccccc2)cc(N2CCCCC2)n1,-6,-32,-87,.
SMILES,esBAF inh,MITF TRPM1 HTS,C2C12 statin,Wnt bcat act
CCC(=O)Nc1ccc2c(c1)C(=O)N(C)[C@@H]1CC[C@@H](CC(=O)NCCOC)O[C@H]1CO2,-2,.,15,.
Cc1ccc(-c2noc(-c3ccccc3C(=O)N3CCN(C)CC3)n2)cc1,64*,.,.,-4
O=C(CN1CCOCC1)N1CCCCN2[C@@H](CO)[C@@H](c3ccc(-c4ccccc4F)cc3)[C@@H]2C1,-1,.,-13,.
COc1ccccc1-c1ccc(NC2CCCCC2)nn1,.,83*,.,.
c1ccc(COc2ccc(OCCn3cncn3)cc2)cc1,68*,?,-4,.
Nc1nc(Nc2ccc(Cl)cc2Cl)nc(C(F)(F)F)n1,64*,69,31,.
COc1ccc(S(=O)(=O)N(C)C[C@@H]2OCCCC[C@@H](C)Oc3ccc(NC(=O)CCC(F)(F)F)cc3C(=O)N([C@H](C)CO)C[C@@H]2C)cc1,5,.,.,.

# Source: PubChem BioAssay
